Mcl1-Bid inh: Mcl-1/Bid binding inhibitors, primary screen, biochemical, TR-FRET, 1536-well | hit rate 0.97% among 220,000 | inhibition, % at 21.7 µM | TR-FRET Mcl-1/Bid-Dy647 peptide binding | Induced myeloid leukemia cell differentiation protein Mcl-1 (Homo sapiens), Q07820;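 active = compounds that cut the binding signal by more than half at the single screening dose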;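 note: His-tagged Mcl-1 with europium anti-His antibody binding Bid BH3 peptide; 0% = Mcl-1 plus peptide wells and 100% = peptide-only wells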
Target sequence (Q07820 whole entry, looked up): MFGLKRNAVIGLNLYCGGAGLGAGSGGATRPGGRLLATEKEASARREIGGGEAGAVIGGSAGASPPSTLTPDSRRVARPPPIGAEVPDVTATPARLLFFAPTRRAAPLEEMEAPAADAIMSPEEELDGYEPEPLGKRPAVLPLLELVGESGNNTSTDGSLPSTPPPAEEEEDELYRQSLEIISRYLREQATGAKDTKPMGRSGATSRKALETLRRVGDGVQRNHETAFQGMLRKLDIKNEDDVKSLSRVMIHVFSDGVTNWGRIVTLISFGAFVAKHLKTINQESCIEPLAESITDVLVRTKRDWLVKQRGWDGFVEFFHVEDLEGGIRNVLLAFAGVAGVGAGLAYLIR
MCL1-BIM inh: inhibitors of MCL1 binding to BIM-BH3, primary screen, biochemical, fluorescence polarization; Induced myeloid leukemia cell differentiation protein Mcl-1 (Homo sapiens), Q07820; GST-MCL1 / FITC-Bim-BH3 fluorescence polarization; inhibition, % at 10.9 µM; hit rate 0.68% among 320,000;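 active = inhibition above the mean inhibition of all tested compounds plus 3 SD, set per campaign, cut at about 40% in these data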;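 note: 0% = DMSO wells and 100% = unlabeled Bim-BH3 peptide control; higher means more loss of mP so more displacement of Bim peptide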
Mcl-1 Bim block: inhibitors of Bim peptide binding to Mcl-1, primary screen, biochemical, bead-based flow cytometry, multiplex. AID 1009, 2008. hit rate 0.1% among 190,000. Induced myeloid leukemia cell differentiation protein Mcl-1 (Homo sapiens), Q07820. inhibition, % at 10 µM. Bim peptide-Mcl-1 binding; in the data active = inhibition above about 40%;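 note: 0% = no compound tracer wells and 100% = peptide blocker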
14-3-3 Bad PPI: inhibitors of 14-3-3 zeta/Bad binding, primary screen, biochemical, TR-FRET, bovine 14-3-3 zeta; 14-3-3 protein zeta/delta (Bos taurus), P63103; TR-FRET 14-3-3zeta/Dy647-pBad peptide displacement, 1 h; inhibition, % at 21.7 µM; hit rate 0.71% among 220,000;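 active = inhibition above about 70%, limit read from the data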;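 note: 0% = full 14-3-3 plus peptide FRET controls and 100% = background without 14-3-3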
Target sequence (P63103 whole entry, looked up): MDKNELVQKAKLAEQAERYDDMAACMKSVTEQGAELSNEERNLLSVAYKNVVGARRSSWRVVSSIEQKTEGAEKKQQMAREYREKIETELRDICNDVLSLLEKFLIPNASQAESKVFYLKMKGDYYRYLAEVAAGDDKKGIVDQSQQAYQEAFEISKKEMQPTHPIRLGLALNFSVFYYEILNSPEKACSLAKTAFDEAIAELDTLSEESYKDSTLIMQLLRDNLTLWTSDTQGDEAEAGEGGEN
Mcl1-Noxa inh: Mcl-1/Noxa binding inhibitors, primary screen, biochemical, TR-FRET, 1536-well. TR-FRET Mcl-1/Noxa peptide binding, 2 h. inhibition, % at 21.7 µM. AID 1022, 2008. hit rate 1.5% among 220,000;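 active = compounds that cut the protein-peptide binding signal by more than 50% relative to plate controls in a single-dose test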;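 note: His-tagged Mcl-1 with rhodamine Noxa BH3 peptide and terbium anti-His antibody; 0% = Mcl-1 plus Noxa peptide wells and 100% = peptide-only wells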
* hit, by the source's call; / = no result shown; [ ] = dose if it differs, or a comment. Sampled rows, rich in hits. Any-hit rate of the full collection: about 2.5%.

SMILES | Mcl1-Bid inh | MCL1-BIM inh | Mcl-1 Bim block | 14-3-3 Bad PPI | Mcl1-Noxa inh
O=S(=O)(Nc1ccc2cn[nH]c2c1)c1ccc(Cl)cc1 | / | 4 | / | / | /
O=C(O)/C=C\C(=O)Nc1cccc(NC(=O)c2ccccc2)c1 | -13 | 1 | 2 | -9 | 10
N#Cc1c(NC(=O)c2cccc(S(=O)(=O)Nc3ccc(C(=O)O)cc3)c2)sc2c1CCCC2 | 1 | 19 | / | 6 | 77*
Cc1cc(Cl)ccc1OCCCC(=O)Nc1cccnc1 | 15 | 1 | 0 | 75* | 7
CCOc1cc(/C=N/Nc2nc(-c3cccs3)c(NC(C)=O)s2)ccc1O | -81 | 4 | / | 2 | 101*
c1ccc(N2CCN(C3CCSC3)CC2)cc1 (stereo not given) | 17 | 3 | 0 | 71* | 14
C=C(C)CNC(=S)N/N=C/c1ccc(NC(C)=O)cc1 | -19 | 2 | -1 | -7 | 8
O=C(CN1C(=O)S/C(=C\c2ccc(Cl)cc2)C1=O)NNC(=O)c1ccccc1O | 82* | 33 | -6 | 77*[fluorescence artefact?] | 65*
COc1ccc(CNC(=O)c2ccc3c(c2)N(C)CCS3)cc1 | / | 0 | / | / | /
CCOc1cc(CNc2ccc(S(N)(=O)=O)cc2)cc(Cl)c1OC | -31 | 5 | -2 | -3 | 3
COc1ccc(C(=O)Oc2c(OC)cc(C(=S)N3CCOCC3)cc2OC)cc1 | / | 8 | / | / | /
O=C1OCCN1C(=O)[C@H]1[C@H](c2ccc(F)cc2)C(c2ccc(F)cc2)=NN1c1ccccc1 | 0 | -8 | 60* | 3 | -17
O=[N+]([O-])c1cc([N+](=O)[O-])c2cccnc2c1Oc1ccccc1O | -59 | 18 | 0 | 22 | 92*
O=C(Cn1c(C(F)(F)F)nc2ccccc21)c1ccc(F)cc1 | 101* | 0 | 2 | -3 | 14
Cn1cc(Cl)c(C(=O)Nc2nc3ccc([N+](=O)[O-])cc3s2)n1 | 52* | 7 | -1 | 52 | 62*
O=c1cc(N2CCN(c3ccccc3)CC2)[nH]c(=O)n1-c1ccccc1 | -58 | 5 | -4 | -9 | -9
CCN(CC)S(=O)(=O)c1ccc(N2CCOCC2)c(NC(=O)c2cccc3ccccc23)c1 | -4 | 6 | 0 | 3 | 3
Cc1ccc(C)c(NC2=C(Cl)C(=O)OC2OC(=O)c2ccco2)c1 (stereo not given) | 3 | -1 | -2 | -7 | 57*
CC(C)Oc1ccc(OCCCN2CCCCCC2)cc1 | 54* | 8 | -3 | 59 | -5
CC(C)(Oc1ccc(Cl)cc1)C(=O)OCC(=O)Nc1ncc(Cl)cc1Cl | 7 | -2 | -3 | 88* | 10
O=C(Nc1c2ccccc2nc2ccccc12)C(Cl)(Cl)Cl | 53* | 35 | 3 | 80*[fluorescence artefact?] | 43
O=[N+]([O-])c1ccc(N/N=C/c2cn(Cc3ccc(F)cc3)c3ccccc23)nc1 | 94* | -50 | -3 | 38 | 57*
C/C(N)=C(/C#N)C(=O)CSc1ccc2c(c1)OCCO2 | -16 | -4 | -3 | -5 | 8
CCOc1ccc(-c2nnc(SCc3nc4ccccc4[nH]3)n2N)cc1 | -24 | 1 | 7 | -3 | 3
CCOC(=O)C1=C(C)N(c2ccc(C)cc2)C(=O)/C1=C\c1cccs1 | -45 | 0 | 0 | -9 | 52*
SMILES | Mcl1-Bid inh | MCL1-BIM inh | Mcl-1 Bim block | 14-3-3 Bad PPI | Mcl1-Noxa inh
O=S(=O)(Nc1ccc2cn[nH]c2c1)c1ccc(Cl)s1 | -26 | 4 | 0 | 85* | 0
Cc1cccc(-n2c(SCC(=O)Nc3nnc(C)s3)nnc2-c2ccoc2C)c1 | 67* | 4 | -8 | 10 | -4
CN(C)CCOc1ccccc1C(C)(C)C | 63* | 4 | -7 | 48 | 33
NC(=O)C1CCCN(Cc2ccc(Cl)cc2)C1 (stereo not given) | 12 | 4 | 0 | 72* | 0
CC(C)c1ccc2oc(-c3cc(N)ccc3O)nc2c1 | -58 | 6 | -1 | -7 | -16
Cc1cccc(C)c1NC(=O)CN1C(=O)S/C(=C\c2cccn2-c2cccc(C(=O)O)c2)C1=O | -34 | 0 | 0 | 1 | -2
CSCCC(NS(=O)(=O)c1ccc(Cl)cc1)C(=O)OCC(=O)NC12CC3CC(CC(C3)C1)C2 (stereo not given) | -8 | 7 | -4 | 1 | 2
O=[N+]([O-])c1ccc(Cl)c(/C=N/n2c(-c3cccnc3)n[nH]c2=S)c1 | -36 | -22 | 5 | -8 | 58*
O=C1NC2(CCCCCC2)C(=O)N1Cc1ccccc1F | / | -13 | / | / | /
CCN(CC)c1ccc(NC(=O)Cn2cc3c(n2)CCC(C)C3)c(C)c1 (stereo not given) | -9 | -1 | 2 | 4 | 61*
COc1ccc(CN2C(=O)c3cccnc3C2Nc2ccc(OC)c(Cl)c2)cc1 (stereo not given) | 70* | 6 | -4 | 83* | 44
CSc1nnc(-c2cc3c(-c4ccccc4)nn(C)c3s2)n1C | -12 | 0 | 3 | 89* | 4
COc1ccc(C(=O)Nc2ccc3c(c2)C(=O)c2ccccc2C3=O)cc1OC | 85* | 8 | 0 | 69 | 68*
C[C@@H]1O[C@@H](Oc2c(-c3cc(O)c(O)c(O)c3)oc3cc(O)cc(O)c3c2=O)[C@H](O)[C@H](O)[C@H]1O | -20 | 24 | 0 | -14 | 54*
Cc1nc2ccc(C(=O)O)cc2c2c1CC(C)S2 (stereo not given) | 7 | 26 | 0 | 2 | 51*
CC(=O)N1CC=C2C(C#N)=C(N)C(C#N)(C#N)C(CCc3ccccc3)C2C1 (stereo not given) | -51 | 2 | -1 | -12 | -9
COc1cc(/C=N/NC(=O)c2cccnc2)ccc1OS(=O)(=O)c1ccc(C)cc1 | -27 | 9 | -29 | 3 | 7
CCOc1ccc(NC(=O)CN(c2ccc(OCC)cc2)S(=O)(=O)c2c(C)[nH]c(=O)[nH]c2=O)cc1 | -33 | 2 | -2 | -5 | -7
C=CCc1ccc(OCCOCCOc2cccc3ccc(C)nc23)c(OC)c1 | 80* | 10 | 1 | 74* | 16
O=C(/C=C/c1ccc(Br)cc1)c1ccco1 | 18 | -12 | -8 | 38 | 21
NC(=O)c1cc2ccccc2oc1=NCc1ccccc1 | 12 | 6 | 0 | 5 | -14
NS(=O)(=O)OCC1CCCCC1 | / | -6 | / | / | /
COc1cc(C(=O)NC2(C(F)(F)F)NC(=O)N(CCCc3ccccc3)C2=O)cc(OC)c1OC (stereo not given) | 64* | 3 | -2 | 3 | -3
Cc1cccc2nc(Cn3c(=O)n(CCCC(=O)NCc4ccco4)c(=O)c4ccccc43)cc(=O)n12 | -20 | -1 | -4 | -4 | -5
Cc1csc(CCc2nc(C)cs2)n1 | 100* | 7 | -5 | 2 | -10
COc1c(O)c(=O)n2c3ccccc3c3ccnc1c32 | / | 9 | / | / | /

High-throughput results: PubChem, several laboratories
